# Screening results deposited in PubChem by National Center for Advancing Translational Sciences (NCATS).
# Gal4-VP16 FLuc: inhibits Gal4-VP16 luciferase reporter, ROR gamma counter-screen; AID 2546; Drosophila S2 Gal4-VP16 UAS-luciferase, luminescence, 20 h; 310,000 compounds, 3.5% hits; Potency, µM (top dose mostly 53.6 µM), for inactives: top-dose activity, negative = inhibition, most hits filed as inhibitors;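 note: Gal4-VP16 expression switched on by copper sulfate through the metallothionein promoter; nearly all actives have a fitted effect of over 50% in size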
# NPSR antagonist: neuropeptide S receptor (human) antagonism, cAMP. Potency, µM (doses to about 38.3 µM), inactives show top-dose activity change, negative = inhibition, actives largely listed as inhibitors. Q6W5P4. CHO-NPSR cells, cAMP TR-FRET, antagonist mode. 220,000 compounds, 1% hits. AID 1461; note: nearly all actives have a fitted effect of over 50% in size
# RORgamma inh: ROR gamma (mouse) transcription inhibition; P51450; 310,000 compounds, 5.4% hits; AID 2551; Drosophila S2 Gal4-RORgamma UAS-luciferase reporter, 20 h; Potency, µM (top dose mostly 53.6 µM), for the others: at the top dose activity change, negative = inhibition, usual class: inhibitors; note: nearly all actives have a fitted effect of over 60% in size
# Target sequence (P51450 whole entry, looked up, the tested form may be a part): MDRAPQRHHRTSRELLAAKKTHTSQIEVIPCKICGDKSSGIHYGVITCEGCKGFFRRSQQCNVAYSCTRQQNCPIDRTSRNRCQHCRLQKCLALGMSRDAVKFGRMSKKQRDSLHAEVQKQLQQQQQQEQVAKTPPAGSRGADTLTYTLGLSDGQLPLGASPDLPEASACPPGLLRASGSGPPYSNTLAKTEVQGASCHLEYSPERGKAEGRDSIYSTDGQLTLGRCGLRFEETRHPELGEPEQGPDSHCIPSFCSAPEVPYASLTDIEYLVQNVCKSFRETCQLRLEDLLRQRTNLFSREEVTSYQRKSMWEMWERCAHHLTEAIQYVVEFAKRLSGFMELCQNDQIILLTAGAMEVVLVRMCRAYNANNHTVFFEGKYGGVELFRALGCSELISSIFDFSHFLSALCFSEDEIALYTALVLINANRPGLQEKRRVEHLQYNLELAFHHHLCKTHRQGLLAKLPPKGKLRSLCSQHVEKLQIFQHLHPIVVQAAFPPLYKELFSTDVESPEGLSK
#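 Drosophila S2 cells stably expressing Gal4-DBD/mouse RORγ fusion under metallothionein promoter plus UAS-luciferase; compound 1 h, then 700 uM CuSO4 induction for 20 h at ambient temperature; inhibition read as reduced luminescence.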
# B2AR arrestin: recruits beta-arrestin to the human beta2-adrenergic receptor. Potency, µM (highest dose often 46.1 µM), for the others: at the top dose activation, actives largely listed as activators. beta-arrestin recruitment to beta2AR, cell-based reporter. P07550. 330,000 compounds, 0.02% hits;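 note: 0% = DMSO controls and full agonism = EC100 isoproterenol or metaproterenol; nearly all actives have a fitted effect of over 65% in size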
# Starred values were filed as active, the others as inactive; ? = inconclusive; . = no result shown; [ ] = another dose, or the depositor's remark. An excerpt weighted towards active compounds, which were near 5.7% of everything screened. Calls come from the whole dose curve; as a rule, active = well fitted curve in the direction sought with a large enough effect; inconclusive = small, poorly fitted or top-dose-only effect, or another doubt; inactive = no such curve, though single readings can be large; an effect the other way counts as inactive or inconclusive. Unless noted, % is set by controls: 0 for no effect and ±100 for the full control effect; potency is the fitted concentration of half-maximal effect.
SMILES,Gal4-VP16 FLuc,NPSR antagonist,RORgamma inh,B2AR arrestin
COc1cc(/C=N/NC(=O)c2ccccc2O)ccc1OCC(=O)Nc1ccccc1,?,.,?,0%
NC(=S)NNC(=O)c1ccccc1,22µM*,-8%[46.1 µM],2.8µM*,-1%
COCCNC(=S)N/N=C/c1ccc(N2CCOCC2)cc1,20µM*,-13%,?,12%
COc1ccc(-c2[nH]c(-c3ccc(C(=O)O)cc3)nc2-c2ccccc2)cc1,0%,-11%[46.1 µM],19%,-1%
CCOC(=O)Cc1csc(SCC(=O)NC2CCCC2)n1,.,.,.,0%
Cc1cccc(CNc2ncncc2-c2ccccc2Cl)c1,-3%,.,-20%,.
Cc1ccsc1/C=N/NC(=S)NCc1ccccc1,-76%,-46%,0.022µM*,0%
COc1cc(OC)cc(C(=O)NNC(=O)c2ccc3c(c2)OCCO3)c1,.,.,.,-1%
Cc1ccc(-n2ncc3c(SCC(=O)NNC(=O)c4ccco4)ncnc32)cc1,30%,3%,-23%,0%
Cc1cc(C)cc(NC(=S)NC(=O)C2CC2)c1,6.3µM*,.,7.1µM*,-2%
COc1ccccc1NC(=S)NC(=O)CCCOc1ccc(Cl)cc1Cl,16µM*,-20%[46.1 µM],10µM*,0%
Cc1ccc(/C=N/NC(=O)c2ccc(-n3cccc3)cc2)o1,?,.,18µM*,0%
CCc1nc2ccccc2n1CCc1ccccc1,2%,-10%,8.9µM*,0%
Cc1ccc(C(=O)C(C(=O)/C=C/c2ccccc2)=C2SCCCS2)cc1,14µM*,?,3.5µM*,0%
COc1cccc(CNC(=O)CCc2ccc(OC)c(OC)c2)c1,11%,.,0%,0%
CCC(CC)c1nnc(NC(=O)Oc2ccccc2)s1,0%,-1%[46.1 µM],-3%,-1%
Cc1ccc(S(=O)(=O)N2CCOCC2)cc1C(=O)NCCN1C(=O)S/C(=C\c2ccccc2Cl)C1=O,-10%,-9%,?,-1%
COc1cccc(/C=N/n2c(COc3ccccc3)n[nH]c2=S)c1OC,?,.,20µM*,0%
S=c1[nH]nc(C2CCCCC2)n1/N=C/C=C/c1ccccc1,6.3µM*,-20%[46.1 µM],0.89µM*,0%
Cc1cccc(/C(N)=N/OC(=O)c2ccc(Br)o2)c1,?,0%,13µM*,0%
CC(=O)OCC1OC(C#Cc2ccc(C)cc2C)C=CC1OC(C)=O (stereo not given),4%[10 µM],.,21%[10 µM],.
COc1ccc(CNC(=S)Nc2ccc3nc(N4CCOCC4)cc(C)c3c2)cc1,-93%,-7%,10µM*,0%
CC1CCN(C(=O)c2[nH]cnc2C(=O)N[C@@H](CCCCNC(=O)OC(C)(C)C)C(=O)OC(C)(C)C)CC1,-20%,-8%,-45%,0%
COCCCNC(=S)NNC(=S)Nc1cccc(Cl)c1,6%,8%,-29%,1%
CCOc1ccc2nc(N/C(N)=N/C(=S)Nc3cccc(C)c3)nc(C)c2c1,3.5µM*,-9%[46.1 µM],1.6µM*,1%
SMILES,Gal4-VP16 FLuc,NPSR antagonist,RORgamma inh,B2AR arrestin
O=C(N/N=C/c1cc([N+](=O)[O-])ccc1O)c1cc(-c2ccccc2)nc2ccccc12,4µM*,-9%,3.2µM*,0%
CN(N)c1nc(-c2ccccc2)cc(-c2ccccc2)n1,?,.,13µM*,0%
Oc1[nH]c2ccccc2c1N=Nc1nc2ccccc2s1,-24%,-25%[46.1 µM],?,0%
CCC(=O)NC[C@H](Cc1ccc(OCCc2nc(-c3ccccc3)oc2C)cc1)N/C(C)=C\C(=O)c1ccc(C(F)(F)F)cc1,-22%,.,?,.
NNC(=O)Nc1cccc(C(F)(F)F)c1,1%,-1%,20%,-1%
Cc1ccc(-c2csc(NC(=S)NC(=O)c3ccco3)n2)cc1,?,-37%,5.6µM*,-1%
C=C(C)n1c(=O)[nH]c2ccccc21,-11%,12%[7.67 µM],6%[10 µM],0%
Cc1ccc(C)c(NC(=S)c2ccccn2)c1,1.3µM*,?,0.32µM*,11µM*
O=C(NC(Nc1nc2ccc([N+](=O)[O-])cc2s1)(C(F)(F)F)C(F)(F)F)c1cccnc1,6.3µM*,-32%,?,0%
CSc1ccccc1OCc1cc(C(=O)N(Cc2nccn2C)C(C)C)no1,6%,.,0%,0%
COC(=O)c1cc2ccccc2oc1=O,6%,16%[46.1 µM],-15%,0%
COc1ccc(C(=O)CSc2nnc3ccc(-c4ccccn4)nn23)cc1,-14%[10 µM],-51%,3%,0%
CCN(CC)c1ccc(/C=C/c2nc3ccccc3s2)cc1,7.1µM*,?,1.6µM*,0%
CCc1nnc(NC=C2C(=O)OC(C)(C)OC2=O)s1,4%,1%[46.1 µM],-12%,0%
CC(=O)c1ccc(NC(=O)C2CCCC2)cc1,15%,.,10%,0%
OC(c1nc2ccccc2[nH]1)C(O)c1nc2ccccc2[nH]1 (stereo not given),1%,.,9%,-2%
CCCOc1ccc2cc(-c3ccccn3)c(=O)oc2c1,5µM*,-7%,7.1µM*,-1%
Cc1oc2c(c1C(=O)N1CCC(C)CC1)C(=O)c1ccccc1C2=O,?,6%,7.9µM*,0%
COc1ccc(NC(=O)CN(C)C(C)C(=O)NC(=O)NC2CCCCC2)cc1 (stereo not given),-4%,.,-14%,0%
COc1ccnc(CSC(N)=Nc2ccc(F)cc2)c1,?,-11%[46.1 µM],10µM*,11%
CCCCNC(=O)Nc1nnc(-c2ccccc2)o1,5.6µM*,-16%[46.1 µM],4µM*,0%
Cc1cc(C)cc(-n2cc[nH]c2=S)c1,10µM*,-1%,7.1µM*,0%
Cc1nnc(SCC(=O)N/N=C/c2cn(-c3ccccc3)nc2-c2ccccc2)n1-c1ccccc1,-3%,?,?,0%
NC(=O)C1CCN(C(=O)CC(c2ccccc2)c2ccccc2)CC1,6%,.,0%,0%
C=CCN1C(=O)NC(c2ccc(OC)cc2)(C(F)(F)F)S/C1=C(\C#N)c1nnc(N2CCOCC2)n1-c1ccccc1 (stereo not given),13µM*,-39%,4.5µM*,-1%
CC1CC(=S)Nc2ccccc2S1 (stereo not given),4µM*,-3%[46.1 µM],?,0%
O=C(CN1C(=O)NC(c2ccccc2)(c2ccccc2)C1=O)NCCNCCO,1%,.,-9%,-1%
C/C(=N\NC(=O)c1nnn(-c2nonc2N)c1CN1CCc2ccccc21)c1ccccc1O,4.5µM*,.,2.2µM*,0%
Cc1cc(C)cc(OCC(=O)N/N=C/c2ccc([N+](=O)[O-])o2)c1,?,-14%,8.9µM*,0%
CN1CCN(CC(=O)N2N=C(c3cccs3)CC2c2ccco2)CC1 (stereo not given),?,7%,-40%,-1%
